# Shown are actives, neighbours in structure and some others; about 2.6% of the full set was active somewhere.
# LGR2 inh = blocks bursicon-induced cAMP signaling via Drosophila LGR2. HEK293 LGR2, CRE-luciferase, bursicon-stimulated, 4 h. inhibition, % at 9.99 µM. actives 0.35% (n = 380,000);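 active = drop in luminescence signal, shown as inhibition above about 50% in the replicate tests, limit read from the data, passing the limit was not always enough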;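 also: agonist challenge used bursicon conditioned medium at about half maximal strength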
# TROY signal inh = inhibitors of TROY-dependent NF-kB signaling | Q293 LMP1-TROYcd NF-kB luciferase reporter, 4 h | inhibition, % at 10 µM | actives 0.98% (n = 360,000);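 active = compounds whose plate-normalised and pattern-corrected inhibition of the luciferase reporter signal at the single screening dose is 50% or more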
# KKLEB tox = reduces viability of KKLEB cystic fibrosis airway cells; KKLEB CF airway cells viability, ATPlite luminescence, overnight; stronger effect = lower value; cells stimulated with P. aeruginosa culture filtrate; activity change (cytotoxicity), % at 5 µM; actives 0.36% (n = 360,000); AID 602141;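 active = corrected activity change at or below -50% at 5 µM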
# TWEAK Fn14 block = inhibitors of TWEAK-Fn14 interaction signaling. actives 2% (n = 360,000). inhibition, % at 10 µM. TWEAK-stimulated Fn14 reporter cells, luciferase luminescence, 8 h. AID 1159606; in the data active = inhibition above about 50%
# CF NFkB block = blocks PAF-induced NF-kB reporter in cystic fibrosis cells | KKLEB NF-kB-GFP reporter, GFP fluorescence overnight | AID 588850 | actives 0.86% (n = 360,000) | inhibition, % at 5 µM;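 active = at least 50% inhibition at 5 µM, scaled per plate between neutral and stimulator controls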;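 also: PAF is a Pseudomonas aeruginosa culture filtrate used as stimulus; plate controls were PAF-stimulated DMSO wells for no effect and unstimulated DMSO wells for full effect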
# EWS-Fli inh = inhibitors of EWS/Fli oncoprotein transcriptional activity. actives 0.67% (n = 350,000). inhibition, % at 12.6 µM. A673 NR0B1-luciferase reporter, viability-normalised;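 active = mean inhibition of at least 50% after viability correction, with every replicate also passing that limit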;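 also: firefly luciferase signal divided by Alamar Blue viability fluorescence both relative to DMSO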
# An asterisk follows results filed as active; / = no result given.
SMILES,LGR2 inh,TROY signal inh,KKLEB tox,TWEAK Fn14 block,CF NFkB block,EWS-Fli inh
O=C1/C(=C/c2ccc(O)cc2)COc2ccccc21,-19.6,14.5,-0.8,65.6*,-1.3,17.8
C[C@H]1CN([C@@H](C)CO)C(=O)c2cccc(NS(=O)(=O)c3ccccc3)c2O[C@@H]1CN(C)Cc1ccccc1,4.4,/,/,/,/,6.0
Cc1cc(C)n2nc(NCc3cccc(Br)c3)nc2n1,/,79.8*,-4.5,-17.6,-5.5,/
Cc1noc2ncnc(Sc3c(Cl)cccc3Cl)c12,9.1,57.0*,5.8,25.2,16.0,/
O=C(Cc1ccccc1)Nc1nc(-c2ccc(F)c(F)c2)cs1,10.2,16.1,11.4,39.5,-45.5,-38.8
CCOc1cccc(NC(=O)Cc2cccs2)c1,/,/,8.4,109.7*,-10.4,/
Cc1ccc(Nc2nc3nonc3[nH]c2=O)cc1C,/,-26.0,1.7,21.1,-17.6,/
COc1ccccc1-c1cnc2c(c1)C(=O)N([C@@H](C)CO)C[C@@H](C)[C@@H](CN(C)C(=O)CN(C)C)O2,-17.1,/,/,/,/,-13.7
CCCOc1ccc(/C=N/Nc2cc(N3CCOCC3)ncn2)c(O)c1,8.7,38.7,-41.6,-12.2,53.7*,14.5
CCOc1ccc(-c2nnc(N3CCCCC3)c3ccccc23)cc1,/,58.8*,-14.8,-9.2,8.2,/
C[C@H](CO)N1C[C@H](C)[C@@H](CN(C)C(=O)CN(C)C)Oc2cc(-c3cncnc3)ccc2S1(=O)=O,12.5,/,/,/,/,-1.9
O=C(NCC(c1ccco1)N1CCc2ccccc21)C(=O)Nc1ccc(F)cc1F (stereo unspecified),12.9,13.5,-21.5,9.1,38.8,57.6*
CO[C@H]1CN(C)C(=O)c2cc(NC(=O)CC(F)(F)F)ccc2OC[C@@H](C)N(C(=O)C2CCOCC2)C[C@H]1C,4.9,/,/,/,/,/
Cc1nn(-c2ccccc2)c2[nH]c(=O)c(CNc3ccc4c(c3)OCCO4)cc12,/,66.2*,9.7,57.9*,-8.8,/
CC(=O)NC12CC3CC(C1)CC(C(=O)OCC(=O)c1ccc4c(c1)OCCO4)(C3)C2,/,53.8*,-4.1,58.2*,-8.5,/
COc1ccc(CN(C)C[C@H]2Oc3c(NS(=O)(=O)c4ccc(F)cc4)cccc3C(=O)N([C@@H](C)CO)C[C@H]2C)cc1,-6.5,/,/,/,/,-4.0
Cc1ccc(-c2ccc3c(c2)O[C@H](CN(C)Cc2ccccn2)[C@@H](C)CN([C@@H](C)CO)S3(=O)=O)cc1,13.3,/,/,/,/,57.7*
O=C(N[C@H]1CC[C@@H](CCn2cc(C3(O)CCCC3)nn2)O[C@H]1CO)C1CCOCC1,-4.1,/,/,/,/,-2.3
O=C(/C=C/c1ccccc1)c1ccc2c(c1)OCCCCO2,/,18.1,-11.8,6.7,-16.9,/
CC(=O)N1[C@H](CO)[C@@H](c2ccc(-c3ccccc3)cc2)[C@@H]1CNC(=O)C1CC1,12.8,/,/,/,/,7.8
Cc1[nH]c2ccccc2c1C(=O)C(C)OC(=O)c1ccccc1NCCO (stereo unspecified),-3.1,31.3,-0.6,52.8*,-1.9,-6.8
C[C@H](CO)N1C[C@H](C)[C@@H](CN(C)C(=O)CN(C)C)Oc2cc(C#Cc3ccc(F)cc3)ccc2S1(=O)=O,3.7,/,/,/,/,4.5
CC(C)=CC(O)C/C(C)=C/COc1ccc2ccc(=O)oc2c1 (stereo unspecified),/,8.2,7.0,83.5*,13.8,-4.9
C[C@H]1CN([C@@H](C)CO)C(=O)Cc2cc(NC(=O)C3CC3)ccc2O[C@H]1CN(C)C(=O)NC1CCCCC1,-1.2,/,/,/,/,-6.8
CN1CCN(c2ccc(NC(=S)NC(=O)c3cccc4ccccc34)cc2)CC1,9.4,-19.7,-0.1,-45.4,-30.6,64.6*
O=c1c2ccccc2ncn1-c1ccc2c(c1)OCCO2,-36.1,-4.3,7.2,50.8*,3.2,/
Clc1ccc(Nc2ncnc3ccc(Br)cc23)cc1,32.8,35.0,-10.0,73.7*,73.0*,/
N#C[C@H]1[C@@H](c2ccc(C#Cc3cccc(F)c3)cc2)[C@@H](CO)N1C(=O)C1CCC1,2.8,/,/,/,/,-2.4
O=C(NCc1ccccc1)c1c(Cl)nc(Cl)c(Cl)c1Cl,16.9,65.7*,-32.9,92.7*,26.7,38.4

# From PubChem
